Results filed as inconclusive are left out. The source made the active and inactive calls. The calls were made as follows, unless noted: active = hit-call score of the fitted dose curve at least 0.9, where 1 is the maximum; inactive = score below 0.9.
What was measured:
[1] = molecular target: Retinoic acid receptor RXR-alpha (Homo sapiens) (UniProt P19793); test: ATG_RXRa_TRANS: Attagene TRANS-FACTORIAL HepG2 Assay for human Retinoid X Receptor alpha (RXRa) (AID 2283012; active = hit-call score of the fitted dose curve at least 0.9, where 1 is the maximum)
Outline: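 Transient transfection of human HepG2 with multiple GAL4-UAS reporter constructs; 24 h compound exposure; total RNA isolated, reverse-transcribed, PCR-amplified, 6-FAM labelled, HpaI-cut, resolved by capillary electrophoresis. Positive-direction fit versus DMSO.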

[2] = molecular target: human Retinoid X Receptor beta (RXRb), RXRB (gene 6257) (UniProt P28702); test: ATG_RXRb_TRANS: Attagene TRANS-FACTORIAL HepG2 Assay for human Retinoid X Receptor beta (RXRb) (AID 2283013; active = hit-call score of the fitted dose curve at least 0.9, where 1 is the maximum)
Outline: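 Transfect HepG2 with GAL4-UAS multi-reporter constructs (chimeric NR-Gal4, TRANS format); dose compound 24 h; isolate RNA, RT-PCR, FAM primer extension, HpaI digest; quantify by capillary electrophoresis; positive direction vs DMSO.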

[3] = molecular target: human Thyroid Receptor alpha (THRa1), THRA (gene 7067) (UniProt P10827); test: ATG_THRa1_TRANS: Attagene TRANS-FACTORIAL HepG2 Assay for human Thyroid Receptor alpha (THRa1) (AID 2283014; active = hit-call score of the fitted dose curve at least 0.9, where 1 is the maximum)
Outline: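 HepG2 cells transiently transfected with multiplexed GAL4-UAS reporter units for exogenous chimeric THRa1-Gal4; reporter mRNA measured 24 h after dosing by RT-PCR, 6-FAM labelling, HpaI digestion and capillary electrophoresis. Gain-of-signal fitted versus DMSO baseline.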

[4] = read-out: E-selectin (Homo sapiens) (UniProt P16581); test: BSK_3C_Eselectin: BioMAP Diversity Plus: 3C Assay for Eselectin Biomarker Activity (AID 2283015); conditions: primary human endothelial cells (HUVEC); actives raise or lower the signal
Outline: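 Primary human umbilical vein endothelial cells (3C system) were dosed with chemical and cell-surface E-selectin measured by ELISA 24 h later. Bidirectional curve fitting used DMSO as negative control and baseline.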

[5] = read-out: Interleukin-1 alpha (IL1a), IL1A (gene 3552); test: BSK_BE3C_IL1a: BioMAP Diversity Plus: BE3C Assay for Interleukin-1 alpha (IL1a) Biomarker Activity (AID 2283016); conditions: primary human bronchial epithelial cells; actives raise or lower the signal
Outline: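 BE3C primary human bronchial epithelium; cpd 24 h; IL-1a by ELISA; bidirectional fit vs DMSO; parallel SRB (0.1% SRB, 10% TCA fix, 560 nm) for cytotoxicity.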

[6] = read-out: Monocyte Chemoattractant Protein-1 (MCP1), CCL2 (gene 6347); test: BSK_3C_MCP1: BioMAP Diversity Plus: 3C Assay for Monocyte Chemoattractant Protein-1 (MCP1) Biomarker Activity (AID 2283017); conditions: primary human endothelial cells (HUVEC); actives raise or lower the signal
Outline: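 Primary human umbilical vein endothelial cells (3C system) were exposed to test chemical for 24 h, after which MCP-1 was quantified by ELISA. Activity was fitted bidirectionally against DMSO as negative control and baseline.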

[7] = read-out: Monocyte Chemoattractant Protein-1 (MCP1), CCL2 (gene 6347); test: BSK_4H_MCP1: BioMAP Diversity Plus: 4H Assay for Monocyte Chemoattractant Protein-1 (MCP1) Biomarker Activity (AID 2283018); conditions: primary human endothelial cells (HUVEC); actives raise or lower the signal
Outline: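 ELISA read-out of MCP-1 from human vascular endothelial primary cells taken at 24 hours after compound exposure. Activity was fitted in both directions relative to DMSO, which served as negative control.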

[8] = read-out: Human Leukocyte Antigen - DR isotype (HLADR), HLA-DRA (gene 3122); test: BSK_3C_HLADR: BioMAP Diversity Plus: 3C Assay for Human Leukocyte Antigen - DR isotype (HLADR) Biomarker Activity (AID 2283019); conditions: primary human endothelial cells (HUVEC); actives raise or lower the signal
Outline: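 Primary human umbilical vein endothelial cells (3C system) were dosed with compound and cell-surface HLA-DR was quantified by ELISA at 24 h. Activity was fitted bidirectionally against DMSO as negative control and baseline.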

[9] = read-out: Interleukin-8 (IL8), CXCL8 (gene 3576); test: BSK_3C_IL8: BioMAP Diversity Plus: 3C Assay for Interleukin-8 (IL8) Biomarker Activity (AID 2283020); conditions: primary human endothelial cells (HUVEC); actives raise or lower the signal
Outline: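 ELISA read-out of IL-8 from human umbilical vein endothelium, measured 24 h after chemical dosing. Activity is expressed relative to DMSO negative control, with both increases and decreases fitted.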

[10] = molecular target: human Vitamin D Receptor (VDR), VDR (gene 7421) (UniProt P11473); test: ATG_VDR_TRANS: Attagene TRANS-FACTORIAL HepG2 Assay for human Vitamin D Receptor (VDR) (AID 2283022; active = hit-call score of the fitted dose curve at least 0.9, where 1 is the maximum)
Outline: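 HepG2 cells were transiently transfected with multiple GAL4-UAS reporter units, so signal reflects exogenous chimeric receptor-Gal4 activity. After 24 h compound exposure, reporter mRNA was measured by RT-PCR, fluorescent labelling and capillary electrophoresis, fitted for gain of signal versus DMSO.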

[11] = BSK_3C_SRB: Viability Assessment in the BioMAP Diversity Plus: 3C Assay (AID 2283023); conditions: primary human endothelial cells (HUVEC);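 also: fitted both ways against DMSO so a hit may be signal rise or drop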
Outline: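 Primary human umbilical vein endothelial cells in the 3C system were read 24 h after compound dosing. Total protein was stained with 0.1% sulforhodamine B after 10% TCA fixation and read at 560 nm, with bidirectional fitting against DMSO as baseline.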

[12] = read-out: Matrix Metallopeptidase 1 (MMP1), MMP1 (gene 4312); test: BSK_BE3C_MMP1: BioMAP Diversity Plus: BE3C Assay for Matrix Metallopeptidase 1 (MMP1) Biomarker Activity (AID 2283024); conditions: primary human bronchial epithelial cells; actives raise or lower the signal
Outline: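 Human bronchial epithelial cells (BE3C system) exposed to compound for 24 h; MMP1 then quantified by ELISA. Activity was fitted in both directions relative to DMSO.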

[13] = BSK_3C_Vis: BioMAP Diversity Plus: 3C Assay for Morphology Visualization (AID 2283025); conditions: primary human endothelial cells (HUVEC);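 also: fitted both ways so gain or loss versus DMSO counts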;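 as to AC50: light microscopy image of cell morphology used as background control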
Outline: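 Chemicals were added to primary human umbilical vein endothelium, cells were incubated 24 h, and morphology was then visualized by light microscopy. Gain or loss of signal was fitted bidirectionally relative to DMSO.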

[14] = BSK_4H_SRB: Viability Assessment in the BioMAP Diversity Plus: 4H Assay (AID 2283027); conditions: primary human endothelial cells (HUVEC);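 also: cells exposed to compound for 24 h before staining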;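 as to AC50: curves fitted both ways versus DMSO so AC50 may be loss or gain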
Outline: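 Human umbilical vein endothelial cells, 24 h after chemical dosing; total protein measured by 0.1% sulforhodamine B staining after 10% TCA fixation, read at 560 nm. Bidirectional fitting against DMSO.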

[15] = BSK_BE3C_SRB: Viability Assessment in the BioMAP Diversity Plus: BE3C Assay (AID 2283028); conditions: primary human bronchial epithelial cells;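 as to AC50: fitted both ways so AC50 may mark signal gain or loss versus DMSO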
Outline: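 Human primary bronchial epithelial cells were exposed to test chemicals for 24 h. Total protein in parallel cultures was then measured by staining with 0.1% sulforhodamine B after 10% TCA fixation, with absorbance read at 560 nm. Activity was fitted bidirectionally against DMSO.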

[16] = read-out: Thrombomodulin, THBD (gene 7056); test: BSK_3C_Thrombomodulin: BioMAP Diversity Plus: 3C Assay for Thrombomodulin Biomarker Activity (AID 2283029); conditions: primary human endothelial cells (HUVEC); actives raise or lower the signal
Outline: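 Read-out is ELISA of thrombomodulin on human umbilical vein endothelium 24 h after chemical dosing. Gain or loss of signal is scored relative to DMSO. Overt cytotoxicity is checked in parallel cultures by sulforhodamine B staining.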

[17] = read-out: Urokinase-type plasminogen activator receptor (uPAR), PLAUR (gene 5329); test: BSK_4H_uPAR: BioMAP Diversity Plus: 4H Assay for Urokinase-type plasminogen activator receptor (uPAR) Biomarker Activity (AID 2283030); conditions: primary human endothelial cells (HUVEC); actives raise or lower the signal
Outline: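 Primary human umbilical vein endothelial cells were exposed to chemical for 24 h before cell-surface uPAR was quantified by ELISA. Activity was fitted bidirectionally against the DMSO negative control baseline.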

[18] = molecular target: human RAR-related Orphan Receptor gamma (RORg), RORC (gene 6097) (UniProt P51449); test: ATG_RORg_TRANS: Attagene TRANS-FACTORIAL HepG2 Assay for human RAR-related Orphan Receptor gamma (RORg) (AID 2283011; active = hit-call score of the fitted dose curve at least 0.9, where 1 is the maximum)
Outline: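 Readout: reporter transcript induction (RT-PCR, fluorescent primer extension, capillary electrophoresis) after 24 h compound exposure of transiently transfected HepG2 cells carrying a RORg-Gal4 chimera and GAL4-UAS reporters; DMSO served as baseline, with increasing signal fitted.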

[19] = read-out: Pselectin, SELP (gene 6403); test: BSK_4H_Pselectin: BioMAP Diversity Plus: 4H Assay for Pselectin Biomarker Activity (AID 2283026); conditions: primary human endothelial cells (HUVEC); actives raise or lower the signal
Outline: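 ELISA read-out of P-selectin on human umbilical vein endothelium after 24 h of dosing. Values derive from bidirectional fitting relative to DMSO. Parallel SRB protein staining flagged overt cytotoxicity.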

[20] = read-out: Monokine induced gamma interferon (MIG), CXCL9 (gene 4283); test: BSK_3C_MIG: BioMAP Diversity Plus: 3C Assay for Monokine induced gamma interferon (MIG) Biomarker Activity (AID 2283021); conditions: primary human endothelial cells (HUVEC); actives raise or lower the signal
Outline: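 Read-out is ELISA detection of MIG on human umbilical vein endothelial cells, taken 24 h after dosing. Gain or loss of signal was scored relative to DMSO controls using bidirectional curve fitting.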

Measured: AC50

Sequence of human Thyroid Receptor alpha (THRa1), THRA (gene 7067) (P10827 whole entry, looked up, the tested form may be a part): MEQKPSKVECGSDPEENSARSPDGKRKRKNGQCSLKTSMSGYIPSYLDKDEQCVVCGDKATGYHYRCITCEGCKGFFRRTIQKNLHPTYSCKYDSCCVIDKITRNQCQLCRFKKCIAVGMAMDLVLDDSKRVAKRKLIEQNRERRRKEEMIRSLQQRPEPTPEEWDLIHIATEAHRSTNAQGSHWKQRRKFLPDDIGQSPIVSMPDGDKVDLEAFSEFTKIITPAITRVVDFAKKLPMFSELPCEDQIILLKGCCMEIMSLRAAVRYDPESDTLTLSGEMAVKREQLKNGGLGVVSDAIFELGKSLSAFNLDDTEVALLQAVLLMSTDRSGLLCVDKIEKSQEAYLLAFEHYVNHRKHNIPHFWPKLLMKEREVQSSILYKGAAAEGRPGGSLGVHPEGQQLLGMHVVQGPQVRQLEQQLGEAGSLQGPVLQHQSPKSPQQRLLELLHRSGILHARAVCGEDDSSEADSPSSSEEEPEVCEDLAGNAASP
Sequence of E-selectin (Homo sapiens) (P16581 whole entry, looked up): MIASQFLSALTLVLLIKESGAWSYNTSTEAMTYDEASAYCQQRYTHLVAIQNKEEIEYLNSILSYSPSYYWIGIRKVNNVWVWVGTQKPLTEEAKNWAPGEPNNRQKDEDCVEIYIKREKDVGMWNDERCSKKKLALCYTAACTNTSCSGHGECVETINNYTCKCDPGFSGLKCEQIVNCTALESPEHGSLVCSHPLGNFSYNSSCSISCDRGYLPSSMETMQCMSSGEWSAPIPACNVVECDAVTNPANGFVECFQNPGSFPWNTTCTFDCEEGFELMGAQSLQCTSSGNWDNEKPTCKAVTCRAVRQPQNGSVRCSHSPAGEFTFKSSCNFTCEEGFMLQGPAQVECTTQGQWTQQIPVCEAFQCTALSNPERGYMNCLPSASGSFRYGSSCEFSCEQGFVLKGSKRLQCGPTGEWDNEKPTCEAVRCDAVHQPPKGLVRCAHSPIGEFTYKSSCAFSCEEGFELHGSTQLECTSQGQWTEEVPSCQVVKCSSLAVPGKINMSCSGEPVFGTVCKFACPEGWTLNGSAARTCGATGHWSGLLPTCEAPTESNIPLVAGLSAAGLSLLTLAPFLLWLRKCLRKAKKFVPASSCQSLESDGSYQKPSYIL
Sequence of Retinoic acid receptor RXR-alpha (Homo sapiens) (P19793 whole entry, looked up, the tested form may be a part): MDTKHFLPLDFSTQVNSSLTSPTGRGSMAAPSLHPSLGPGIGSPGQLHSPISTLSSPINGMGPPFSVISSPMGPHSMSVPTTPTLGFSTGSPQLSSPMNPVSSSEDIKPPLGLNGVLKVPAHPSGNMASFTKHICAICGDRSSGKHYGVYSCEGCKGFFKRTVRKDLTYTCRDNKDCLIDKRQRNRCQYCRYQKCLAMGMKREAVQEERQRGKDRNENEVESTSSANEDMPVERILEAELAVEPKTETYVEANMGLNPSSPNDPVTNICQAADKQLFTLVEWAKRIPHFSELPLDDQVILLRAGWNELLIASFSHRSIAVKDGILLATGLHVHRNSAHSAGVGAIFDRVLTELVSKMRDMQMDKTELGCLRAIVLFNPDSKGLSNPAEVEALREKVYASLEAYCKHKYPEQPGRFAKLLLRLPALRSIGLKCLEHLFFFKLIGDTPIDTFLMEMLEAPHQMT
Sequence of human Vitamin D Receptor (VDR), VDR (gene 7421) (P11473 whole entry, looked up, the tested form may be a part): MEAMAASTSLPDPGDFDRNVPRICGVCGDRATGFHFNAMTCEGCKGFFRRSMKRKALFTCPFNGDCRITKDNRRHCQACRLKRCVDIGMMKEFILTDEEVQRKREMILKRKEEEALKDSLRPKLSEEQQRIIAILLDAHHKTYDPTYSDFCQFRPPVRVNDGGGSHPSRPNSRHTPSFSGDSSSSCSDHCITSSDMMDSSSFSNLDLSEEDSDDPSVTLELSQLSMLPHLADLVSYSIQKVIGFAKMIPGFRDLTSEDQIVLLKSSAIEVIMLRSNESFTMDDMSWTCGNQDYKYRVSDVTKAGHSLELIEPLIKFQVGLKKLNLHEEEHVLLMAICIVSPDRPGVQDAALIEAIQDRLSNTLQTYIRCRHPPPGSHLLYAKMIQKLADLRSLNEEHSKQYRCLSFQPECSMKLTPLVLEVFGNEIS
Sequence of human RAR-related Orphan Receptor gamma (RORg), RORC (gene 6097) (P51449 whole entry, looked up, the tested form may be a part): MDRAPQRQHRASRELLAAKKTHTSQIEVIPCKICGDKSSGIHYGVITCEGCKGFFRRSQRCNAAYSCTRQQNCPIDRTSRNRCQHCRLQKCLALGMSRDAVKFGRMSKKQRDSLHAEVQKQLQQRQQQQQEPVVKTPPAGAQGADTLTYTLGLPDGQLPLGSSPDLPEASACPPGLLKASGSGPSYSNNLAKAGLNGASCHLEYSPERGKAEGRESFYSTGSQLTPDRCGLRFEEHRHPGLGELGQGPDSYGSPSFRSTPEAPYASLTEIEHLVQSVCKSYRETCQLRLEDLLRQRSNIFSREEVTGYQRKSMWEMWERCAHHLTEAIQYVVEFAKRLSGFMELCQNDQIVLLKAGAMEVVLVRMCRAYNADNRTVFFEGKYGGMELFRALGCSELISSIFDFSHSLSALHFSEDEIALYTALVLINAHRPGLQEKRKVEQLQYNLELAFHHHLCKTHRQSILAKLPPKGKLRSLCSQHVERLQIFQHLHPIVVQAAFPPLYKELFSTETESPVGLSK
Sequence of human Retinoid X Receptor beta (RXRb), RXRB (gene 6257) (P28702 whole entry, looked up, the tested form may be a part): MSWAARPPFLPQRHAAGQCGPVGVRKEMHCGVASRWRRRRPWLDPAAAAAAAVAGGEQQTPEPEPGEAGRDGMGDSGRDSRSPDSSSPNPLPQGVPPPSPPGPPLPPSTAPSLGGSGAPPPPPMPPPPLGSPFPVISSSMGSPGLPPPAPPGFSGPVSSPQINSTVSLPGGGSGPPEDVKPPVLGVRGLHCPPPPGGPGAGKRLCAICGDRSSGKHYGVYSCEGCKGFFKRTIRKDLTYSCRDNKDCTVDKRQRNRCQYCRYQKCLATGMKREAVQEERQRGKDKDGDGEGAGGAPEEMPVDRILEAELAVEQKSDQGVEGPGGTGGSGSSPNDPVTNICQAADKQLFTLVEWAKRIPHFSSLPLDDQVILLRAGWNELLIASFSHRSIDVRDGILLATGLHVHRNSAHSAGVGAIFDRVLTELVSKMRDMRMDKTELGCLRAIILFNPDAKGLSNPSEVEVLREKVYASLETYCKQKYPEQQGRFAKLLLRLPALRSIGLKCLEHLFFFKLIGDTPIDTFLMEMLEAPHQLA

C1=Cc2cccc3cccc1c23
inactive: [1] | [2] | [3] | [4] | [5] | [6] | [7] | [8] | [9] | [10] | [11] | [12] | [13] | [14] | [15] | [16] | [17]

CCCCCCCCn1sccc1=O
active: [2] 15.4 µM | [4] 12.6 µM | [5] 8.59 µM | [6] 9.73 µM | [7] 8.07 µM | [8] 5.11 µM | [9] 12.4 µM | [11] 20.8 µM | [12] 15.1 µM | [13] 12.9 µM | [19] 8.69 µM | [14] 21 µM | [15] 12.8 µM | [16] 5.76 µM | [17] 10.5 µM
inactive: [18]

Brc1ccc(Oc2ccccc2)cc1
active: [2] 69.7 µM | [4] 30.9 µM | [11] 28.9 µM
inactive: [1] | [5] | [6] | [7] | [8] | [9] | [20] | [10] | [12] | [13] | [14] | [15] | [16] | [17]

CCN(CC)N=O
inactive: [18] | [3] | [4] | [5] | [6] | [7] | [8] | [9] | [20] | [11] | [12] | [13] | [19] | [14] | [15] | [16] | [17]

Oc1ccccc1Cl
inactive: [1] | [2] | [4] | [5] | [6] | [7] | [8] | [9] | [20] | [10] | [11] | [12] | [13] | [19] | [14] | [15] | [16] | [17]

CCOC(=O)[C@]1(c2ccccc2)Oc2ccccc2[C@@H]1N
active: [6] 13.4 µM | [8] 27.6 µM | [9] 20 µM | [11] 24.7 µM | [13] 39 µM | [17] 10.3 µM
inactive: [18] | [3] | [4] | [5] | [7] | [10] | [12] | [19] | [14] | [15] | [16]

CCCCOC(=O)c1ccccc1C(=O)OCc1ccccc1
active: [7] 11.8 µM
inactive: [1] | [2] | [4] | [5] | [6] | [8] | [9] | [20] | [11] | [12] | [13] | [19] | [14] | [15] | [16] | [17]

Reference: PubChem BioAssay (EPA / NIEHS)
